This assay in a line: activation of alpha-dystroglycan glycosylation – single concentration, Pro5-aDG cells, confirmation (AID 651671).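 Also: cells exposed to compound for two days before detection; 0% = DMSO-treated Pro5 cells and 100% = DMSO-treated B10-LARGE cells.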 The note with it: alpha-DG glycosylation, IIH6 AlphaLISA, hits give high values, screened at 10 µM (by protocol), scaled to LARGE-overexpressing B10 cells as 100%. A general note: Bead proximity is the source of the signal in Alpha formats.

The source of these data is PubChem BioAssay AID651671 (Sanford-Burnham Center for Chemical Genomics, 2012).

This is one part of the list. A number with no mark means an inactive call.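 The calls were made as follows: active = activation of at least 7% in one or more replicates; inactive = the rest.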

On to `CNCC(O)c1cc(F)c(OCc2ccccc2)c(OCc2ccccc2)c1F` (stereo unspecified), for which the activation was 4%.
